# Test results as given in ChEMBL document CHEMBL1961873, “Compounds: GSK PKIS; Assays: Nanosyn kinase panel” (2012).
# Legend:
# [1] = biological target: Ribosomal protein S6 kinase alpha-6 (Homo sapiens) (UniProt Q9UK32); conditions: at 1 µM;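 note: each value is a mean inhibition of RSK4 from a GSK PKIS panel screen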
# [2] = biological target: T1, Serine/threonine-protein kinase Sgk1 (Homo sapiens) (UniProt O00141); conditions: at 0.1 µM
# T1 sequence (whole entry): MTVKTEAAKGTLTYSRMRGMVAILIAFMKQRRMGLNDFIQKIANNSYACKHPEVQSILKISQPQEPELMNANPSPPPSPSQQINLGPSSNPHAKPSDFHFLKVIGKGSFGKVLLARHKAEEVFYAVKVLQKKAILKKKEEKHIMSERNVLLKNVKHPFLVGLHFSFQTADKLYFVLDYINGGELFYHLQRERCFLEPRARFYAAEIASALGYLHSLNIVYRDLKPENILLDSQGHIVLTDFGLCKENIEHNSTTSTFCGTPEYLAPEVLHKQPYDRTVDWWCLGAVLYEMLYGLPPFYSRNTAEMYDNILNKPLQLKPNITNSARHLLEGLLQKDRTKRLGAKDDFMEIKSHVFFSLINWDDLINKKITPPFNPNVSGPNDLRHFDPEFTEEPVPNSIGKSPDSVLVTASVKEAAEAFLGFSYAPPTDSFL
# [3] = biological target: T1, Serine/threonine-protein kinase Sgk1 (Homo sapiens); conditions: at 1 µM
# [4] = biological target: T2, Serine/threonine-protein kinase Sgk2 (Homo sapiens) (UniProt Q9HBY8); conditions: at 0.1 µM
# T2 sequence (whole entry): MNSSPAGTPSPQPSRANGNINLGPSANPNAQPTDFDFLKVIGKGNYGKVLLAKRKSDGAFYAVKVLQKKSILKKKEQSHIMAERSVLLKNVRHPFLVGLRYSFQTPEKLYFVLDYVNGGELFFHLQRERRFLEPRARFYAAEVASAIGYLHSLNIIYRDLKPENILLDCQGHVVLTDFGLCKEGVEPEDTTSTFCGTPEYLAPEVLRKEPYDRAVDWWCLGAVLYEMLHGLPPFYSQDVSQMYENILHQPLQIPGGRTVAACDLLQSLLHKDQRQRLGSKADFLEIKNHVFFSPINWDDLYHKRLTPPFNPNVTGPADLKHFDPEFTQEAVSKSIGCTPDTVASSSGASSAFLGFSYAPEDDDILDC
# [5] = biological target: T2, Serine/threonine-protein kinase Sgk2 (Homo sapiens); conditions: at 1 µM
# [6] = biological target: T3, Serine/threonine-protein kinase Sgk3 (Homo sapiens) (UniProt Q96BR1); conditions: at 0.1 µM
# T3 sequence (whole entry): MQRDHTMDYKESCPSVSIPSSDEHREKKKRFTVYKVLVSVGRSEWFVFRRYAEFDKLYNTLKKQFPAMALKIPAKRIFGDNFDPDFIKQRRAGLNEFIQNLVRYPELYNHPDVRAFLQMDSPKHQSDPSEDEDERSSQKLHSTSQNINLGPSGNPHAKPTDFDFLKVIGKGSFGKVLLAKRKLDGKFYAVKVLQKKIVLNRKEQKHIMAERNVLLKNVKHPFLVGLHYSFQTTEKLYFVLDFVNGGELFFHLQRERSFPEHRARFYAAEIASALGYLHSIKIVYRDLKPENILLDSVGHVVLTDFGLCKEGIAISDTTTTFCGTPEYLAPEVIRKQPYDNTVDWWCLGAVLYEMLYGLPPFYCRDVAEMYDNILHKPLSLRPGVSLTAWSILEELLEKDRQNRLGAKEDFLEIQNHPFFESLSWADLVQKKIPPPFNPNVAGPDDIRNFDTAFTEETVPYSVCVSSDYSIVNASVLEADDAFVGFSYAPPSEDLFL
# [7] = biological target: T3, Serine/threonine-protein kinase Sgk3 (Homo sapiens); conditions: at 1 µM
# [8] = biological target: 5'-AMP-activated protein kinase catalytic subunit alpha-1 (Homo sapiens) (UniProt Q13131); conditions: at 0.1 µM
# [9] = biological target: 5'-AMP-activated protein kinase catalytic subunit alpha-1 (Homo sapiens) (UniProt Q13131); conditions: at 1 µM
# [10] = biological target: 5'-AMP-activated protein kinase catalytic subunit alpha-2 (Homo sapiens) (UniProt P54646); conditions: at 0.1 µM
# [11] = biological target: 5'-AMP-activated protein kinase catalytic subunit alpha-2 (Homo sapiens) (UniProt P54646); conditions: at 1 µM
# [12] = biological target: T4, NUAK family SNF1-like kinase 1 (Homo sapiens) (UniProt O60285); conditions: at 0.1 µM
# T4 sequence (whole entry): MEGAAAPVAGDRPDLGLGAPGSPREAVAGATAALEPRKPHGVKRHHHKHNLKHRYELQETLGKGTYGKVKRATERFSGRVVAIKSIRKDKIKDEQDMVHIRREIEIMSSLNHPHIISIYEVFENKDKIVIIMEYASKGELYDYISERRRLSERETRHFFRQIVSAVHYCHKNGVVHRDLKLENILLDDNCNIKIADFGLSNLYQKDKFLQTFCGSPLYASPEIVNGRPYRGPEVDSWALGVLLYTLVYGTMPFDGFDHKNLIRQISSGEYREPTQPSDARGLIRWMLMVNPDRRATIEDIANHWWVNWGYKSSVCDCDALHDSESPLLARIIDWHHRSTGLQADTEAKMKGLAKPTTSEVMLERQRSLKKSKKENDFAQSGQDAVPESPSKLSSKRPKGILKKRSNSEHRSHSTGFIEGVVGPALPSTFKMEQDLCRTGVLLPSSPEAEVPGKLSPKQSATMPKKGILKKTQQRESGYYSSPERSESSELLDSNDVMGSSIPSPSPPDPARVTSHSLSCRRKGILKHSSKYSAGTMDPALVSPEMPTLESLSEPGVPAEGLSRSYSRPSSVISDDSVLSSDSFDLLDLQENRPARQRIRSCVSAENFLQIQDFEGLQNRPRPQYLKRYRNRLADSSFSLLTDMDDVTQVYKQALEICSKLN
# [13] = biological target: T4, NUAK family SNF1-like kinase 1 (Homo sapiens); conditions: at 1 µM
# [14] = biological target: T5, Serine/threonine-protein kinase BRSK1 (Homo sapiens) (UniProt Q8TDC3); conditions: at 0.1 µM
# T5 sequence (whole entry): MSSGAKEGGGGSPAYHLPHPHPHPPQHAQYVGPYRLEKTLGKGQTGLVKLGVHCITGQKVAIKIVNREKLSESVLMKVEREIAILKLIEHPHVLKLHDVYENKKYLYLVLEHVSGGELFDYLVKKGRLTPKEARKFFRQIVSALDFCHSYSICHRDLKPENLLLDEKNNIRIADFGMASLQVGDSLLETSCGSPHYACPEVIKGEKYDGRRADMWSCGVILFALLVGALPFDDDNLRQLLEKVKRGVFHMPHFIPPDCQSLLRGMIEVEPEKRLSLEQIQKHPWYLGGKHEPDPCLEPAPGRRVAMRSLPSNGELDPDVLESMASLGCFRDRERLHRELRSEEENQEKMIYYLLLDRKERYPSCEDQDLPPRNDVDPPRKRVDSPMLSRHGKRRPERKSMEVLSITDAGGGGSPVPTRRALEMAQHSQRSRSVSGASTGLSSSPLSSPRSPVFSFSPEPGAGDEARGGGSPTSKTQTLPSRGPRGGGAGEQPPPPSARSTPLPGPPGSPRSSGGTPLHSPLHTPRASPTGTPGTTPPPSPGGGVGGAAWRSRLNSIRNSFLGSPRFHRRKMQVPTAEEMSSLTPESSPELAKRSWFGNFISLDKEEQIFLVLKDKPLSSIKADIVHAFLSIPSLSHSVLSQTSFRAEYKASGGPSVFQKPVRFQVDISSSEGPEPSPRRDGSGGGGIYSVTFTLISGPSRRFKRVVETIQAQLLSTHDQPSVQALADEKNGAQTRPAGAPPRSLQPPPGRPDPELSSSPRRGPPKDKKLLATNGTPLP
# [15] = biological target: T5, Serine/threonine-protein kinase BRSK1 (Homo sapiens); conditions: at 1 µM
# [16] = biological target: T6, Serine/threonine-protein kinase BRSK2 (Homo sapiens) (UniProt Q8IWQ3); conditions: at 0.1 µM
# T6 sequence (whole entry): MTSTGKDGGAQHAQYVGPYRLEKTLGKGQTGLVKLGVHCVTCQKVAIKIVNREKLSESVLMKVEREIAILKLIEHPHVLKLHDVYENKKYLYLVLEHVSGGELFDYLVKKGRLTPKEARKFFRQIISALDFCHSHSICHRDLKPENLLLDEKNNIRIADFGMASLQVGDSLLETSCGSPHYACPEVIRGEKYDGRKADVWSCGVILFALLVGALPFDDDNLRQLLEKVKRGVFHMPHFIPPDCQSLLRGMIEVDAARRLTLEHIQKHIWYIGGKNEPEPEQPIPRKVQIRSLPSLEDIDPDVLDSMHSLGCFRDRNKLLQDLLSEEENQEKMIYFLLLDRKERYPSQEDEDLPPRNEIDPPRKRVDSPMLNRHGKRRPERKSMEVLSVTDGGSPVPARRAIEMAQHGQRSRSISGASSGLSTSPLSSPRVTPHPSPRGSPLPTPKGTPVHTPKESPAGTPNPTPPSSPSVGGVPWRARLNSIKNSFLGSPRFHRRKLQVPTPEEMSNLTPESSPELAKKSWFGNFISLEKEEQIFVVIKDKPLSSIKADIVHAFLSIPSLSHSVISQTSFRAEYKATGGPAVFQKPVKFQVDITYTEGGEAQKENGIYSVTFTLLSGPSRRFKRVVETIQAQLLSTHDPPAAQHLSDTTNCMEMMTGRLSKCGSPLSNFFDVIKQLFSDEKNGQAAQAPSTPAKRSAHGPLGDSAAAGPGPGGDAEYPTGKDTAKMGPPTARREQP
# [17] = biological target: T6, Serine/threonine-protein kinase BRSK2 (Homo sapiens); conditions: at 1 µM
# [18] = biological target: Calcium/calmodulin-dependent protein kinase type 1D (Homo sapiens) (UniProt Q8IU85); conditions: at 0.1 µM
# [19] = biological target: Calcium/calmodulin-dependent protein kinase type 1D (Homo sapiens) (UniProt Q8IU85); conditions: at 1 µM
# [20] = biological target: Calcium/calmodulin-dependent protein kinase type II subunit alpha (Homo sapiens) (UniProt Q9UQM7); conditions: at 0.1 µM;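 note: reported values are averages (mean inhibition of CAMK2A)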
# Chain of Calcium/calmodulin-dependent protein kinase type II subunit alpha (Homo sapiens) (Q9UQM7 whole entry): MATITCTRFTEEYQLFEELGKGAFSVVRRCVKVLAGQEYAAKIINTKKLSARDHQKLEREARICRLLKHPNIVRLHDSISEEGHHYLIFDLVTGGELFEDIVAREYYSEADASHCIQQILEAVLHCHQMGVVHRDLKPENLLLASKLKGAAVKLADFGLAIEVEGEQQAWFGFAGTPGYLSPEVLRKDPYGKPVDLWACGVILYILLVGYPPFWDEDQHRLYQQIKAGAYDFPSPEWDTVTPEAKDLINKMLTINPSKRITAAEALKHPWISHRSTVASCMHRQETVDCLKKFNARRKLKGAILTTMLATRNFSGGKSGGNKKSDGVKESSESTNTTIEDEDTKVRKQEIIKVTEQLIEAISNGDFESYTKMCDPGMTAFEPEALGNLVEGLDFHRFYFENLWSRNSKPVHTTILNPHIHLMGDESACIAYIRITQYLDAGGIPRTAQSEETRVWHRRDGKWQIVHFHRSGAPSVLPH
# Chain of Ribosomal protein S6 kinase alpha-6 (Homo sapiens) (Q9UK32 whole entry): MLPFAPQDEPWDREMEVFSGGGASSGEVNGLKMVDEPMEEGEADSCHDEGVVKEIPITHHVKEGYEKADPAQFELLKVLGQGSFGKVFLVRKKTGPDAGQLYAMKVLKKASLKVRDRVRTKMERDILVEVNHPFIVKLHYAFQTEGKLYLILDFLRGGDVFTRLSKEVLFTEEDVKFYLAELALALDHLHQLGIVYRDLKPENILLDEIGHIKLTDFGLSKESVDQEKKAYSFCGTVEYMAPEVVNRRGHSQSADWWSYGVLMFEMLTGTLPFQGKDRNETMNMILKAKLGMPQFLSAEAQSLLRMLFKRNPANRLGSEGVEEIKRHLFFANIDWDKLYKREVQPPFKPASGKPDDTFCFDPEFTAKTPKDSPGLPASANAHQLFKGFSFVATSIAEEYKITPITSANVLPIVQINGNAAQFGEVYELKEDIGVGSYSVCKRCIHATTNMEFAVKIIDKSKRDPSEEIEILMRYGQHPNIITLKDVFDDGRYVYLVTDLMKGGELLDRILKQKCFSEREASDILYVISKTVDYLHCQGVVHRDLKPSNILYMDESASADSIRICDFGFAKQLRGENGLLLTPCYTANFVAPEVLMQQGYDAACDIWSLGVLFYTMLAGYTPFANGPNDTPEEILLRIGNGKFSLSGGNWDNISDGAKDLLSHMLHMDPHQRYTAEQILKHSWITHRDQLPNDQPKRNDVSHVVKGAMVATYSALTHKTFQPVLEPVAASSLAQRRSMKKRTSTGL
# Chain of 5'-AMP-activated protein kinase catalytic subunit alpha-2 (Homo sapiens) (P54646 whole entry, looked up): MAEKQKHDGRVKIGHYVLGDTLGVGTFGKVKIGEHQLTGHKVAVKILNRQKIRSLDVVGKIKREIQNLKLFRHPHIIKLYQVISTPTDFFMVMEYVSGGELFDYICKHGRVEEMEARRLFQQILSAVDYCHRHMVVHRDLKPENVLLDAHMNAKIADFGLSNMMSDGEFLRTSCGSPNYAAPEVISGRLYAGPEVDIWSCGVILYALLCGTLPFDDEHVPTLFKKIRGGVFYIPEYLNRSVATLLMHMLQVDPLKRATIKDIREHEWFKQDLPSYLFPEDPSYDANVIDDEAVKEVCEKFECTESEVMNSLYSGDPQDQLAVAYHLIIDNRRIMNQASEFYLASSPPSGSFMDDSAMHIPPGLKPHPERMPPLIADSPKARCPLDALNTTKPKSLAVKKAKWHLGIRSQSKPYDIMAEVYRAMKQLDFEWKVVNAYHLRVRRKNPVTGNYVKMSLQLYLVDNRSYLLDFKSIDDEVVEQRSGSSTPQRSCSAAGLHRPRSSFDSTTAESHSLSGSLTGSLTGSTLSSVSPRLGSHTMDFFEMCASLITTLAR
# Chain of Calcium/calmodulin-dependent protein kinase type 1D (Homo sapiens) (Q8IU85 whole entry, looked up): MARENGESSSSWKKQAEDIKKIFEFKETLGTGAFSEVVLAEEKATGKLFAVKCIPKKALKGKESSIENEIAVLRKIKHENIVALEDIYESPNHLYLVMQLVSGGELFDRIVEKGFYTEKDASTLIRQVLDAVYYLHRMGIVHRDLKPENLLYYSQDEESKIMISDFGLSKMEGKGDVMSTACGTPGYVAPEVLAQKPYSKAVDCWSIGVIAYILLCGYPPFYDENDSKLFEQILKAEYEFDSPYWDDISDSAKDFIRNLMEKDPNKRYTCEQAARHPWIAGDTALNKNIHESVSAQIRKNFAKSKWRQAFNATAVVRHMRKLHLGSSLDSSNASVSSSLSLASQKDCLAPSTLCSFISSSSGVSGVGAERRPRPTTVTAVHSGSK
# Chain of 5'-AMP-activated protein kinase catalytic subunit alpha-1 (Homo sapiens) (Q13131 whole entry, looked up): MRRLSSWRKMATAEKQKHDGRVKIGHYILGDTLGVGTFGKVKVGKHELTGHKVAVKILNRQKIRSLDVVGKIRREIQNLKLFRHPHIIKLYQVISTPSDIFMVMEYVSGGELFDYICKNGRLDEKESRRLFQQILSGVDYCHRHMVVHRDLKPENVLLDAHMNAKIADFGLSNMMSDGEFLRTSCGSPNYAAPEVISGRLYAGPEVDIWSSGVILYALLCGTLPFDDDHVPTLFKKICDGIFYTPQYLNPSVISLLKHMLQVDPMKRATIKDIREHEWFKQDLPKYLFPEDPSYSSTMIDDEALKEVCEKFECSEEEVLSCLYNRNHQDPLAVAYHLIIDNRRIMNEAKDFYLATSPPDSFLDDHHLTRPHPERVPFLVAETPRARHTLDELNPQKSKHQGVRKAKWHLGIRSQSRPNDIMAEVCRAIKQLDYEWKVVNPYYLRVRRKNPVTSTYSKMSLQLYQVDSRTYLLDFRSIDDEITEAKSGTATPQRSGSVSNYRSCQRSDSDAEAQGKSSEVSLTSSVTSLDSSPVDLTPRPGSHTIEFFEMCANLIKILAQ
smiles,measurement,setting,value
N#Cc1ccc2c(-c3ccnc(NC4CC4)n3)c(-c3ccc(F)cc3)nn2c1,inhibition,[1],1.24%
same,inhibition,[2],1.64%
same,inhibition,[3],1.98%
same,inhibition,[4],-0.02%
same,inhibition,[5],-1.14%
same,inhibition,[6],2.02%
same,inhibition,[7],1.13%
same,inhibition,[8],0.78%
same,inhibition,[9],0.77%
same,inhibition,[10],0.36%
same,inhibition,[11],1.42%
same,inhibition,[12],-1.39%
same,inhibition,[13],-2.95%
same,inhibition,[14],-0.28%
same,inhibition,[15],-0.2%
same,inhibition,[16],-0.61%
same,inhibition,[17],1.09%
same,inhibition,[18],-0.16%
same,inhibition,[19],0.14%
same,inhibition,[20],-0.56%
Cc1cc(O)cc(C)c1/C=C/c1cncc(C(N)=O)c1,inhibition,[1],1.18%
same,inhibition,[2],1.6%
same,inhibition,[3],2.14%
same,inhibition,[4],3.61%
same,inhibition,[5],3.1%
same,inhibition,[6],1.2%
same,inhibition,[7],1.31%
same,inhibition,[8],1.98%
same,inhibition,[9],1.85%
same,inhibition,[10],2.5%
same,inhibition,[11],3.4%
same,inhibition,[12],0.73%
same,inhibition,[13],2.46%
same,inhibition,[14],3.32%
same,inhibition,[15],15%
same,inhibition,[16],2.91%
same,inhibition,[17],9.42%
same,inhibition,[18],4.14%
same,inhibition,[19],1.23%
same,inhibition,[20],7.97%
Cc1ccc(-c2cc3c(NC(=O)C4CC4)ncnc3o2)cc1,inhibition,[1],2.4%
same,inhibition,[2],2.2%
same,inhibition,[3],3%
same,inhibition,[4],5.33%
same,inhibition,[5],8.63%
same,inhibition,[6],3.61%
same,inhibition,[7],4.02%
same,inhibition,[8],3.13%
same,inhibition,[9],5.1%
same,inhibition,[10],2.34%
same,inhibition,[11],5.09%
same,inhibition,[12],2.09%
same,inhibition,[13],6.68%
same,inhibition,[14],2.59%
same,inhibition,[15],4.69%
same,inhibition,[16],2.82%
same,inhibition,[17],4.69%
same,inhibition,[18],0.92%
same,inhibition,[19],1.61%
same,inhibition,[20],4.04%
CCCNc1cccc(-n2ncc3c(N/N=C/c4ccncc4)ncnc32)c1,inhibition,[1],3.54%
same,inhibition,[2],2.34%
same,inhibition,[3],13.6%
same,inhibition,[4],2.41%
same,inhibition,[5],10.9%
same,inhibition,[6],3.53%
same,inhibition,[7],5.07%
same,inhibition,[8],1.8%
same,inhibition,[9],3.53%
same,inhibition,[10],-1.29%
same,inhibition,[11],2.07%
same,inhibition,[12],5.36%
same,inhibition,[13],36.3%
same,inhibition,[14],2.58%
same,inhibition,[15],24.7%
same,inhibition,[16],4.13%
same,inhibition,[17],29%
same,inhibition,[18],0.76%
same,inhibition,[19],1.66%
same,inhibition,[20],1.4%
COC(=O)Nc1nc2cc(Oc3ccc(NC(=O)Nc4ccccc4)cc3)ccc2[nH]1,inhibition,[1],0.36%
same,inhibition,[2],2.77%
same,inhibition,[3],5.31%
same,inhibition,[4],0.16%
same,inhibition,[5],3.69%
same,inhibition,[6],3.38%
same,inhibition,[7],5.17%
same,inhibition,[8],2.62%
same,inhibition,[9],2.79%
same,inhibition,[10],0.01%
same,inhibition,[11],0.9%
same,inhibition,[12],-0.53%
same,inhibition,[13],-0.72%
same,inhibition,[14],-0.86%
same,inhibition,[15],0.34%
same,inhibition,[16],0.79%
same,inhibition,[17],2.06%
same,inhibition,[18],0.99%
same,inhibition,[19],-1.18%
same,inhibition,[20],2.23%
COc1cccc(-n2ncc3c(N/N=C/c4ccc(C(=O)NCCN(C)C)cc4)ncnc32)c1,inhibition,[1],6.67%
same,inhibition,[2],8.85%
same,inhibition,[3],47.9%
same,inhibition,[4],6.05%
same,inhibition,[5],40.1%
same,inhibition,[6],3.22%
same,inhibition,[7],3.92%
same,inhibition,[8],3.69%
same,inhibition,[9],12.3%
same,inhibition,[10],2.3%
same,inhibition,[11],14.5%
same,inhibition,[12],43.9%
same,inhibition,[13],77.2%
same,inhibition,[14],23.5%
same,inhibition,[15],67.2%
same,inhibition,[16],33.3%
same,inhibition,[17],72%
same,inhibition,[18],0.97%
same,inhibition,[19],5.99%
same,inhibition,[20],2.13%
Cn1c(-c2nonc2N)nc2cnccc21,inhibition,[1],5.91%
same,inhibition,[2],3.35%
same,inhibition,[3],6.24%
same,inhibition,[4],5.57%
same,inhibition,[5],10.7%
same,inhibition,[6],2.77%
same,inhibition,[7],13.6%
same,inhibition,[8],3.36%
same,inhibition,[9],3.2%
same,inhibition,[10],0.94%
same,inhibition,[11],4.41%
same,inhibition,[12],0.78%
same,inhibition,[13],4.88%
same,inhibition,[14],2.34%
same,inhibition,[15],5.84%
same,inhibition,[16],3.19%
same,inhibition,[17],6.4%
same,inhibition,[18],0.12%
same,inhibition,[19],0.97%
same,inhibition,[20],3.13%
